Compounds without any hit were thinned out: in the full panel of roughly 83,000, 20% have a hit.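 Activity criterion: percent growth below 10, measured after cells in 96-well plates were exposed to a single compound concentration for 48 hours.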 Active and inactive are the calls of the source.
Key:
Experiment in all cases: NCI-60 one-dose screen, 48 h (100 = growth as untreated, 0 = no growth, -100 = all killed)
Conditions in all cases: 10 µM unless noted
SK-MEL-2 melanoma = tested on: SK-MEL-2 melanoma
EKVX NSCLC = tested on: EKVX NSCLC
SN12C renal = tested on: SN12C renal
UO-31 renal = tested on: UO-31 renal
TK-10 renal = tested on: TK-10 renal
ACHN renal = tested on: ACHN renal
CAKI-1 renal = tested on: CAKI-1 renal
A498 renal = tested on: A498 renal
CCRF-CEM leukemia = tested on: CCRF-CEM leukemia
MOLT-4 leukemia = tested on: MOLT-4 leukemia
SR leukemia = tested on: SR leukemia
RPMI-8226 leukemia = tested on: RPMI-8226 leukemia
OVCAR-8 ovarian = tested on: OVCAR-8 ovarian
OVCAR-5 ovarian = tested on: OVCAR-5 ovarian
OVCAR-4 ovarian = tested on: OVCAR-4 ovarian
SK-OV-3 ovarian = tested on: SK-OV-3 ovarian
IGROV1 ovarian = tested on: IGROV1 ovarian
OVCAR-3 ovarian = tested on: OVCAR-3 ovarian
HS 578T breast = tested on: HS 578T breast
NCI/ADR-RES ovarian = tested on: NCI/ADR-RES ovarian

Measured: growth

CN(C)c1ccc(-c2nc(-c3ccccc3)c(-c3ccccc3)[nH]2)cc1
inactive: SK-MEL-2 melanoma 83.9% | EKVX NSCLC 61.1% | SN12C renal 92.9% | UO-31 renal 84.8% | TK-10 renal 99.6% | ACHN renal 94% | CAKI-1 renal 84.6% | A498 renal 82.4% | CCRF-CEM leukemia 90% | MOLT-4 leukemia 83.4% | SR leukemia 88.2% | RPMI-8226 leukemia 90% | OVCAR-8 ovarian 96.9% | OVCAR-5 ovarian 122% | OVCAR-4 ovarian 94% | SK-OV-3 ovarian 83.1% | IGROV1 ovarian 91.6% | OVCAR-3 ovarian 114% | HS 578T breast 103% | NCI/ADR-RES ovarian 95%

CCN(CC)CCN1C(=O)c2cccc3c(/C=C/CN4C(=O)c5cccc6cccc(c56)C4=O)ccc(c23)C1=O
inactive: SK-MEL-2 melanoma 108% | EKVX NSCLC 106% | SN12C renal 96.1% | UO-31 renal 82% | TK-10 renal 129% | ACHN renal 96.8% | CAKI-1 renal 89% | A498 renal 77.7% | CCRF-CEM leukemia 25.4% | MOLT-4 leukemia 62.8% | SR leukemia 38.6% | RPMI-8226 leukemia 26.5% | OVCAR-8 ovarian 92.1% | OVCAR-5 ovarian 94.4% | OVCAR-4 ovarian 102% | SK-OV-3 ovarian 112% | IGROV1 ovarian 90.1% | OVCAR-3 ovarian 108% | HS 578T breast 84.8% | NCI/ADR-RES ovarian 99.8%

O=C(CC(=O)Nc1cccc(C(=O)O)c1)Nc1cccc(C(=O)O)c1
inactive: SK-MEL-2 melanoma 90.7% | EKVX NSCLC 101% | SN12C renal 102% | UO-31 renal 88.5% | TK-10 renal 102% | ACHN renal 91.6% | CAKI-1 renal 86.5% | A498 renal 104% | CCRF-CEM leukemia 94.2% | MOLT-4 leukemia 103% | SR leukemia 96% | RPMI-8226 leukemia 100% | OVCAR-8 ovarian 107% | OVCAR-5 ovarian 101% | OVCAR-4 ovarian 97.8% | SK-OV-3 ovarian 106% | IGROV1 ovarian 109% | OVCAR-3 ovarian 113% | HS 578T breast 100% | NCI/ADR-RES ovarian 106%

COc1ccc(NC(=O)Nc2ccc(OCCCCCC(=O)NO)cc2)cc1
inactive: SK-MEL-2 melanoma 79.9% | EKVX NSCLC 121% | SN12C renal 97% | UO-31 renal 87.4% | TK-10 renal 89.3% | ACHN renal 107% | CAKI-1 renal 93.5% | A498 renal 85.2% | CCRF-CEM leukemia 85.6% | MOLT-4 leukemia 85.6% | SR leukemia 71.6% | RPMI-8226 leukemia 97.8% | OVCAR-8 ovarian 87.8% | OVCAR-5 ovarian 113% | OVCAR-4 ovarian 122% | SK-OV-3 ovarian 97.1% | IGROV1 ovarian 115% | OVCAR-3 ovarian 103% | HS 578T breast 94.1% | NCI/ADR-RES ovarian 99.6%

C/C(=N\O)c1ccc(NC(=O)CSc2nnc(-c3cc(-c4ccc(S(N)(=O)=O)cc4)nc4ccccc34)n2-c2ccccc2)cc1
inactive: SK-MEL-2 melanoma 84% | EKVX NSCLC 77.3% | SN12C renal 78.6% | UO-31 renal 85.3% | TK-10 renal 80.8% | ACHN renal 95.9% | CAKI-1 renal 55.6% | A498 renal 39.7% | CCRF-CEM leukemia 40.5% | MOLT-4 leukemia 32.3% | SR leukemia 24.2% | RPMI-8226 leukemia 34.4% | OVCAR-8 ovarian 59.4% | OVCAR-5 ovarian 96.6% | OVCAR-4 ovarian 91.6% | SK-OV-3 ovarian 108% | IGROV1 ovarian 63% | OVCAR-3 ovarian 78% | HS 578T breast 61.7% | NCI/ADR-RES ovarian 98.9%

CC(C)(C)c1cc(Cl)c(O)c(CNCCO)c1
inactive: SK-MEL-2 melanoma 113% | EKVX NSCLC 101% | SN12C renal 109% | UO-31 renal 99.7% | TK-10 renal 105% | ACHN renal 110% | CAKI-1 renal 94.1% | A498 renal 89.4% | CCRF-CEM leukemia 110% | MOLT-4 leukemia 115% | SR leukemia 103% | RPMI-8226 leukemia 113% | OVCAR-8 ovarian 110% | OVCAR-5 ovarian 112% | OVCAR-4 ovarian 104% | SK-OV-3 ovarian 110% | IGROV1 ovarian 117% | OVCAR-3 ovarian 111% | HS 578T breast 82.7% | NCI/ADR-RES ovarian 109%

O=[N+]([O-])c1cc(NS(=O)(=O)c2ccccc2)ccc1NS(=O)(=O)c1ccccc1
inactive: SK-MEL-2 melanoma 99.6% | EKVX NSCLC 119% | SN12C renal 90.4% | UO-31 renal 95.8% | TK-10 renal 112% | ACHN renal 91.4% | CAKI-1 renal 129% | A498 renal 115% | CCRF-CEM leukemia 96.3% | MOLT-4 leukemia 117% | SR leukemia 128% | RPMI-8226 leukemia 109% | OVCAR-8 ovarian 93% | OVCAR-5 ovarian 106% | OVCAR-4 ovarian 106% | SK-OV-3 ovarian 102% | IGROV1 ovarian 119% | OVCAR-3 ovarian 111% | HS 578T breast 98.5% | NCI/ADR-RES ovarian 105%

CN1C(=O)/C(=C/c2ccc(C(=O)Nc3ncc(Cc4cccc(Cl)c4)s3)cc2)SC1=S
inactive: SK-MEL-2 melanoma 91.7% | EKVX NSCLC 55.9% | SN12C renal 84.2% | UO-31 renal 55.6% | TK-10 renal 56% | ACHN renal 33.2% | CAKI-1 renal 26.3% | A498 renal 74.9% | CCRF-CEM leukemia 69.3% | MOLT-4 leukemia 52.4% | SR leukemia 85.2% | RPMI-8226 leukemia 60.8% | OVCAR-8 ovarian 64.1% | OVCAR-5 ovarian 61.8% | OVCAR-4 ovarian 52.9% | SK-OV-3 ovarian 72.1% | IGROV1 ovarian 61.9% | OVCAR-3 ovarian 69% | HS 578T breast 74.6% | NCI/ADR-RES ovarian 56.9%

CC1(C)N=C(N)N=C(N)N1c1cccc(CCc2ccccc2)c1
inactive: SK-MEL-2 melanoma 50.3% | EKVX NSCLC 67.2% | SN12C renal 32.4% | UO-31 renal 98.5% | TK-10 renal 38.7% | ACHN renal 105% | CAKI-1 renal 107% | A498 renal 82.7% | CCRF-CEM leukemia 30.5% | MOLT-4 leukemia 30.5% | SR leukemia 28.5% | RPMI-8226 leukemia 26.5% | OVCAR-8 ovarian 52.6% | OVCAR-5 ovarian 49.2% | OVCAR-4 ovarian 72.1% | SK-OV-3 ovarian 58.9% | IGROV1 ovarian 30.3% | OVCAR-3 ovarian 22.8% | HS 578T breast 70.4% | NCI/ADR-RES ovarian 111%

CCOC(=O)c1c(C)nc2c(c1N)CC(=O)N2Cc1ccc(OC)cc1
active: TK-10 renal 0.0562% | OVCAR-4 ovarian 7.06% | SK-OV-3 ovarian 8.96%
inactive: SK-MEL-2 melanoma 51.2% | EKVX NSCLC 47.7% | SN12C renal 41.1% | UO-31 renal 33.8% | ACHN renal 28.4% | CAKI-1 renal 76.4% | A498 renal 63.5% | CCRF-CEM leukemia 117% | MOLT-4 leukemia 90.3% | SR leukemia 56.2% | RPMI-8226 leukemia 67.1% | OVCAR-8 ovarian 13.6% | OVCAR-5 ovarian 80.4% | IGROV1 ovarian 46.4% | OVCAR-3 ovarian 16.4% | HS 578T breast 29.4% | NCI/ADR-RES ovarian 34.4%

O=C(Cc1ccccc1)Nc1cccc(N=Cc2ccccc2O)c1
inactive: SK-MEL-2 melanoma 116% | EKVX NSCLC 104% | SN12C renal 96.6% | UO-31 renal 77.6% | TK-10 renal 103% | ACHN renal 110% | CAKI-1 renal 80.8% | A498 renal 115% | CCRF-CEM leukemia 106% | MOLT-4 leukemia 101% | SR leukemia 117% | RPMI-8226 leukemia 113% | OVCAR-8 ovarian 98% | OVCAR-5 ovarian 114% | OVCAR-4 ovarian 102% | SK-OV-3 ovarian 106% | IGROV1 ovarian 111% | OVCAR-3 ovarian 93.2% | HS 578T breast 108% | NCI/ADR-RES ovarian 105%

COc1ccc(-c2cc(-c3ccccc3)nc(N3CCN(CCNc4ccnc5cc(Cl)ccc45)CC3)n2)cc1
active: SK-MEL-2 melanoma -9.46% | SN12C renal -43.3% | UO-31 renal -4.9% | TK-10 renal -13.4% | CAKI-1 renal -24.9% | CCRF-CEM leukemia 3.98% | MOLT-4 leukemia -1.76% | SR leukemia 7.06% | RPMI-8226 leukemia -28.2% | OVCAR-8 ovarian -81% | OVCAR-4 ovarian -27.6% | IGROV1 ovarian -74% | OVCAR-3 ovarian 7.81% | NCI/ADR-RES ovarian -63.2%
inactive: EKVX NSCLC 79.9% | ACHN renal 66.3% | A498 renal 15.3% | OVCAR-5 ovarian 48.2% | SK-OV-3 ovarian 112% | HS 578T breast 66.4%

Cn1cc(-c2csc(-c3c[nH]c4ccc(F)cc34)n2)c2ccnc(Cl)c21
inactive: SK-MEL-2 melanoma 104% | EKVX NSCLC 65.6% | SN12C renal 73.6% | UO-31 renal 53% | TK-10 renal 69.8% | ACHN renal 51% | CAKI-1 renal 69.8% | A498 renal 42.5% | CCRF-CEM leukemia 50.5% | MOLT-4 leukemia 64.9% | SR leukemia 44.4% | RPMI-8226 leukemia 52.9% | OVCAR-8 ovarian 80.5% | OVCAR-5 ovarian 127% | OVCAR-4 ovarian 47.2% | SK-OV-3 ovarian 74.3% | IGROV1 ovarian 70.5% | OVCAR-3 ovarian 73.4% | HS 578T breast 74.3% | NCI/ADR-RES ovarian 71.4%

[2H]C([2H])([2H])Oc1ccc(F)cc1/C=C/C(=O)/C=C(/C=C/c1cc(F)ccc1OC([2H])([2H])[2H])OB(F)F
active: CCRF-CEM leukemia 1.24% | MOLT-4 leukemia 4.82%
inactive: SK-MEL-2 melanoma 94.2% | EKVX NSCLC 99.7% | SN12C renal 67.4% | UO-31 renal 53.9% | TK-10 renal 96.9% | ACHN renal 54.5% | CAKI-1 renal 74.1% | A498 renal 111% | SR leukemia 22.7% | RPMI-8226 leukemia 10.7% | OVCAR-8 ovarian 19.2% | OVCAR-5 ovarian 107% | OVCAR-4 ovarian 74.7% | SK-OV-3 ovarian 107% | IGROV1 ovarian 87.4% | OVCAR-3 ovarian 42.1% | HS 578T breast 91.9% | NCI/ADR-RES ovarian 76.5%

CNC(=O)c1ccccc1Nc1nc(Nc2cc(OC)c(OC)c(OC)c2)ncc1Br
inactive: ACHN renal 12.5% | CCRF-CEM leukemia 71.3% | MOLT-4 leukemia 66.3% | RPMI-8226 leukemia 41.5% | OVCAR-5 ovarian 13.3%
active: SK-MEL-2 melanoma -77.4% | EKVX NSCLC -10.4% | SN12C renal -40.7% | UO-31 renal -17.6% | TK-10 renal -31.4% | CAKI-1 renal 2.5% | A498 renal -88.4% | SR leukemia 6.27% | OVCAR-8 ovarian -20.3% | OVCAR-4 ovarian -34.5% | SK-OV-3 ovarian -77.2% | IGROV1 ovarian 4.34% | OVCAR-3 ovarian -6.51% | HS 578T breast -3.22% | NCI/ADR-RES ovarian -10.7%

CNC1=CC(=O)c2c(C(=O)OC)c(C)[n+]([O-])c(C)c2C1=O
active: OVCAR-3 ovarian 7.04%
inactive: SK-MEL-2 melanoma 70.7% | EKVX NSCLC 84% | SN12C renal 40% | UO-31 renal 90.7% | TK-10 renal 133% | ACHN renal 74.4% | CAKI-1 renal 74.4% | A498 renal 103% | CCRF-CEM leukemia 81.6% | MOLT-4 leukemia 95.6% | SR leukemia 95.5% | RPMI-8226 leukemia 76.1% | OVCAR-8 ovarian 35% | OVCAR-5 ovarian 96.1% | OVCAR-4 ovarian 26% | SK-OV-3 ovarian 120% | IGROV1 ovarian 70.2% | NCI/ADR-RES ovarian 70.6%
